Measurements from PubChem BioAssay (Tox21).
Several values for one entry are separate records, joined by “and”; a condition that tells them apart may be missing. Identical values can stand only once. Results filed as inconclusive are left out. Entries that show only a call come without a potency. More than one record can exist for a structure, and the calls need not agree. Activity calls are given as the source filed them. Calls follow the shape of the dose curve; as a rule, active = well fitted curve in the direction sought with a large enough effect in the repeat runs; inconclusive = weak or mixed curves; inactive = no such curve, though single readings can be large; an effect the other way counts as inactive or inconclusive.

Experiment: qHTS RealTime-Glo MT Cell Viability Assay in HEK293 cells - 24 hour (AID 1224886); also: nearly all actives have a fitted effect of over 50% in size; also: potency is read from the fitted curve at half-maximal effect
Conditions: RealTime-Glo luminescence; series mostly up to 76.8 µM
How it was run: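 Nonlytic real-time viability readout: viable cells convert prosubstrate to NanoLuc substrate, giving luminescence proportional to live cell number. HEK293, 600 cells/well, compound added after 5 h, continuous culture at 37 C.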

Row | SMILES | Potency
1 | O=C(O)CCC(=O)O | inactive
2 | Cc1ccc(C)c(OCCCC(C)(C)C(=O)O)c1 | inactive
3 | O=C(O)c1[nH]n(-c2ccc(S(=O)(=O)O)cc2)c(=O)c1N=Nc1ccc(S(=O)(=O)O)cc1 | inactive
4 | CC(O)CN(CCN(CC(C)O)CC(C)O)CC(C)O (stereo not drawn) | inactive
5 | CCCCCCCCCCCCCCCC(=O)O | inactive
6 | O=C(O)C(=O)O | inactive
7 | NC(=O)c1cnccn1 | inactive
8 | Cc1ccccc1C(OCCN(C)C)c1ccccc1 (stereo not drawn) | inactive
9 | c1ccc2[nH]ccc2c1 | 2.41 µM (active) and inactive
10 | CC(C)(Oc1ccc(C2CC2(Cl)Cl)cc1)C(=O)O (stereo not drawn) | inactive
11 | CCCC(CCC)C(=O)O | inactive
12 | O=C(O)CS | inactive
13 | COc1c2occc2cc2ccc(=O)oc12 | inactive and 21.9 µM (active)
14 | O=c1ccc2ccccc2o1 | inactive
15 | CCC1(c2ccccc2)C(=O)NCNC1=O | inactive
16 | CCCNC(=O)NS(=O)(=O)c1ccc(Cl)cc1 | inactive
17 | O=c1cc[nH]c(=S)[nH]1 | inactive
18 | NC(=O)c1ccccc1O | inactive

Row | SMILES | Potency
19 | Cn1cc[nH]c1=S | inactive
20 | Cn1c(=O)c2[nH]cnc2n(C)c1=O | inactive
21 | Cc1cc(=O)[nH]c(=S)[nH]1 | inactive
22 | COc1ccc2[nH]cc(CCNC(C)=O)c2c1 | inactive
23 | CC(C)[C@@H]1CC[C@@H](C)C[C@H]1O | inactive
24 | Nc1ccn([C@H]2CC[C@@H](CO)O2)c(=O)n1 | inactive
25 | CC(=O)OCC(COC(C)=O)OC(C)=O | inactive
26 | O=C(O)c1cc(N=Nc2ccc(S(=O)(=O)Nc3ccccn3)cc2)ccc1O | inactive
27 | O=C1NC(=O)c2ccccc21 | inactive
28 | O=C(C1CCCCC1)N1CC(=O)N2CCc3ccccc3C2C1 (stereo not drawn) | inactive
29 | Cc1ccc(S(=O)(=O)NC(=O)NN2CCCCCC2)cc1 | inactive
30 | O=C(O)c1cccc([N+](=O)[O-])c1 | inactive
31 | CC(=O)NS(=O)(=O)c1ccc(N)cc1 | inactive
32 | O=C(O)c1cccnc1 | inactive
33 | CC(O)CO (stereo not drawn) | inactive
34 | CCCC(O)C(CC)CO (stereo not drawn) | inactive
35 | O=C(O)/C=C\C(=O)O | inactive
36 | CC(=O)Nc1nnc(S(N)(=O)=O)s1 | inactive

Experiment: qHTS RealTime-Glo MT Cell Viability Assay in HEK293 cells - 8 hour (AID 1224887); also: nearly all actives have a fitted effect of over 50% in size; also: potency is read from the fitted curve at half-maximal effect
Conditions: RealTime-Glo luminescence; series mostly up to 76.8 µM
How it was run: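 600 cells/well were plated with the nonlytic NanoLuc/prosubstrate reagent, pre-incubated 5 h, then given 23 nL of compound in DMSO. Incubation at 37 C for 40 h, with luminescence from viable-cell-reduced substrate read repeatedly from 0 h.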

Row | SMILES | Potency
37 | O=C(O)CCC(=O)O | inactive
38 | Oc1ccc(/C=C/c2cc(O)cc(O)c2)cc1 | inactive
39 | Cc1ccc(C)c(OCCCC(C)(C)C(=O)O)c1 | inactive
40 | O=C(O)c1[nH]n(-c2ccc(S(=O)(=O)O)cc2)c(=O)c1N=Nc1ccc(S(=O)(=O)O)cc1 | inactive
41 | CC(O)CN(CCN(CC(C)O)CC(C)O)CC(C)O (stereo not drawn) | inactive
42 | CCCCCCCCCCCCCCCC(=O)O | inactive
43 | O=C(O)C(=O)O | inactive
44 | NC(=O)c1cnccn1 | inactive
45 | Cc1ccccc1C(OCCN(C)C)c1ccccc1 (stereo not drawn) | inactive
46 | c1ccc2[nH]ccc2c1 | inactive
47 | CC(C)(Oc1ccc(C2CC2(Cl)Cl)cc1)C(=O)O (stereo not drawn) | inactive
48 | CCCC(CCC)C(=O)O | inactive
49 | O=C(O)CS | inactive
50 | COc1c2occc2cc2ccc(=O)oc12 | inactive and 21.9 µM (active)
51 | O=c1ccc2ccccc2o1 | inactive
52 | CCC1(c2ccccc2)C(=O)NCNC1=O | inactive
53 | CCCNC(=O)NS(=O)(=O)c1ccc(Cl)cc1 | inactive
54 | O=c1cc[nH]c(=S)[nH]1 | inactive
55 | NC(=O)c1ccccc1O | inactive

Row | SMILES | Potency
56 | Cn1cc[nH]c1=S | inactive
57 | Cn1c(=O)c2[nH]cnc2n(C)c1=O | inactive
58 | Cc1cc(=O)[nH]c(=S)[nH]1 | inactive
59 | COc1ccc2[nH]cc(CCNC(C)=O)c2c1 | inactive
60 | CC(C)[C@@H]1CC[C@@H](C)C[C@H]1O | inactive
61 | Nc1ccn([C@H]2CC[C@@H](CO)O2)c(=O)n1 | inactive
62 | CC(=O)OCC(COC(C)=O)OC(C)=O | inactive
63 | O=C(O)c1cc(N=Nc2ccc(S(=O)(=O)Nc3ccccn3)cc2)ccc1O | inactive
64 | O=C1NC(=O)c2ccccc21 | inactive
65 | O=C(C1CCCCC1)N1CC(=O)N2CCc3ccccc3C2C1 (stereo not drawn) | inactive
66 | Cc1ccc(S(=O)(=O)NC(=O)NN2CCCCCC2)cc1 | inactive
67 | O=C(O)c1cccc([N+](=O)[O-])c1 | inactive
68 | CC(=O)NS(=O)(=O)c1ccc(N)cc1 | inactive
69 | O=C(O)c1cccnc1 | inactive
70 | CC(O)CO (stereo not drawn) | inactive
71 | CCCC(O)C(CC)CO (stereo not drawn) | inactive
72 | O=C(O)/C=C\C(=O)O | inactive
73 | CC(=O)Nc1nnc(S(N)(=O)=O)s1 | inactive

Experiment: A CellTox Green Cytotoxicity Assay to monitor cytotoxicity in HEK293 cells - 16 hour (AID 1224888); also: nearly all actives have a fitted effect of over 35% in size
Conditions: CellTox Green fluorescence; series mostly up to 76.8 µM
How it was run: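 HEK293 cells, 600/well, were preincubated 5 hours and then exposed to compounds at 37 C for up to 40 hours. A cell-impermeant cyanine dye staining dead-cell DNA was read by fluorescence at 0, 8, 16, 24, 32 and 40 h time points.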

Row | SMILES | Potency
74 | O=C(O)CCC(=O)O | inactive
75 | Oc1ccc(/C=C/c2cc(O)cc(O)c2)cc1 | inactive
76 | Cc1ccc(C)c(OCCCC(C)(C)C(=O)O)c1 | inactive
77 | O=C(O)c1[nH]n(-c2ccc(S(=O)(=O)O)cc2)c(=O)c1N=Nc1ccc(S(=O)(=O)O)cc1 | inactive
78 | CCCCCCCCCCCCCCCC(=O)O | inactive
79 | O=C(O)C(=O)O | inactive
80 | NC(=O)c1cnccn1 | inactive
81 | Cc1ccccc1C(OCCN(C)C)c1ccccc1 (stereo not drawn) | inactive
82 | CC(C)(Oc1ccc(C2CC2(Cl)Cl)cc1)C(=O)O (stereo not drawn) | inactive
83 | CCCC(CCC)C(=O)O | inactive
84 | O=C(O)CS | inactive
85 | COc1c2occc2cc2ccc(=O)oc12 | inactive
86 | O=c1ccc2ccccc2o1 | inactive
87 | CCC1(c2ccccc2)C(=O)NCNC1=O | inactive
88 | CCCNC(=O)NS(=O)(=O)c1ccc(Cl)cc1 | inactive
89 | O=c1cc[nH]c(=S)[nH]1 | inactive
90 | NC(=O)c1ccccc1O | inactive
91 | Cn1cc[nH]c1=S | inactive

Row | SMILES | Potency
92 | Cn1c(=O)c2[nH]cnc2n(C)c1=O | inactive
93 | Cc1cc(=O)[nH]c(=S)[nH]1 | inactive
94 | COc1ccc2[nH]cc(CCNC(C)=O)c2c1 | inactive
95 | CC(C)[C@@H]1CC[C@@H](C)C[C@H]1O | inactive
96 | Nc1ccn([C@H]2CC[C@@H](CO)O2)c(=O)n1 | inactive
97 | CC(=O)OCC(COC(C)=O)OC(C)=O | inactive
98 | O=C(O)c1cc(N=Nc2ccc(S(=O)(=O)Nc3ccccn3)cc2)ccc1O | inactive
99 | O=C1NC(=O)c2ccccc21 | inactive
100 | O=C(C1CCCCC1)N1CC(=O)N2CCc3ccccc3C2C1 (stereo not drawn) | inactive
101 | Cc1ccc(S(=O)(=O)NC(=O)NN2CCCCCC2)cc1 | inactive
102 | O=C(O)c1cccc([N+](=O)[O-])c1 | inactive
103 | CC(=O)NS(=O)(=O)c1ccc(N)cc1 | inactive
104 | O=C(O)c1cccnc1 | inactive
105 | CC(O)CO (stereo not drawn) | inactive
106 | CCCC(O)C(CC)CO (stereo not drawn) | inactive
107 | O=C(O)/C=C\C(=O)O | inactive
108 | CC(=O)Nc1nnc(S(N)(=O)=O)s1 | inactive
